Measurements as given in PubChem BioAssay (EPA / NIEHS).
“And” between values parts separate entries of the source, which are not always exact repeats. Equal entries are not always repeated. Records with an inconclusive call do not appear. More than one record can exist for a structure, and the calls need not agree. The source made the active and inactive calls. Rule for the calls, unless noted: active = hit-call score of the fitted dose curve at least 0.9, where 1 is the maximum; inactive = score below 0.9.

Experiments:
[1] = CCTE_Deisenroth_AIME_384WELL_CTox_Inactive: Cytotoxicity Assessment (CTOX) in CCTE's 384-well Estrogen Receptor Transactivation Assay without AIME metabolic competence (metabolism negative), Deisenroth Lab (AID 2284039; active = hit-call score of the fitted dose curve at least 0.9, where 1 is the maximum;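 note: cell viability via live-cell protease substrate cleaved to fluorescent probe; cells exposed 24 h to medium preincubated 2 h with alginate-water beads without S9; loss of fluorescence signal means loss of viability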)
Outline: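 Fluorescent protease-substrate viability readout after 24 h exposure of VM7Luc4E2 cells to conditioned medium. Chemicals (0.002–200 uM) first sat 2 h over alginate-water beads, no S9. Data fitted bidirectionally, loss of signal meaning viability loss.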

[2] = CCTE_Shafer_MEA_dev_active_electrodes_number: CCTE's Neural Network Formation Assay for Number of Active Electrodes, Shafer Lab (AID 2284040; active = hit-call score of the fitted dose curve at least 0.9, where 1 is the maximum;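 for AC50: potency for loss of active electrodes versus DMSO so lower counts are hits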)
Outline: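 Rat cortical primary cultures, 1.5 x 10^5 cells/well, PEI-coated MEA, laminin drop. Continuous exposure DIV 0–12; full media/compound change DIV 5, 9. Readout: electrodes with mean firing ≥5 spikes/min; AUC across days; loss vs DMSO.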

[3] = CCTE_Shafer_MEA_dev_per_burst_interspike_interval: CCTE's Neural Network Formation Assay for Burst Interspike Interval, Shafer Lab (AID 2284044);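 note: mean spike spacing inside bursts as AUC over recordings on days 5 7 9 12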;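 for AC50: potency for a decrease of within-burst interspike interval below DMSO level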
Outline: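 Developmental network-formation MEA in primary rat cortical cultures with exposure spanning days 0–12. Within-burst ISI is averaged per well and integrated across recording days by area under the curve, with DMSO as negative control baseline.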

[4] = CCTE_Shafer_MEA_dev_burst_duration_mean: CCTE's Neural Network Formation Assay for Mean Burst Duration, Shafer Lab (AID 2284045);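 for AC50: curve fitted for loss meaning shorter burst duration than DMSO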
Outline: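 Primary rat cortical neurons on 48-well 16-electrode MEA plates, exposed from day 0 with renewal at DIV 5 and 9; spontaneous activity recorded on days 5, 7, 9, 12. Well-mean burst duration across bursting electrodes, collapsed as trapezoidal AUC; DMSO baseline.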

[5] = CCTE_Shafer_MEA_dev_interburst_interval_mean: CCTE's Neural Network Formation Assay for Mean Interburst Interval, Shafer Lab (AID 2284046);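 note: well-mean interburst interval of bursting electrodes as AUC over four recording days; curve fitted for decrease in interburst interval relative to DMSO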
Outline: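 Primary rat cortical neurons on PEI-coated 48-well MEA plates (laminin added with cells at plating) (16 electrodes/well), exposed from plating day 0 with renewal at DIV 5 and 9. Mean inter-burst interval averaged over bursting electrodes, AUC across days 5, 7, 9, 12; DMSO baseline.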

[6] = CCTE_Shafer_MEA_dev_inter_network_spike_interval_mean: CCTE's Neural Network Formation Assay for Mean Inter-network Spike Interval, Shafer Lab (AID 2284047);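 for AC50: potency for a decrease in mean inter-network spike interval below DMSO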
Outline: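 Mean time between consecutive network-spike peaks, recorded extracellularly (adaptive spike detection) on DIV 5, 7, 9 and 12, summarized as trapezoidal AUC. Rat cortical cultures on MEAs dosed continuously days 0–12, re-dosed at feeds; loss-of-signal fit relative to DMSO.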

[7] = CCTE_Shafer_MEA_dev_network_spike_number: CCTE's Neural Network Formation Assay for Number of Network Spikes, Shafer Lab (AID 2284048);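 note: synchronized bursts across electrodes counted on days 5 7 9 12 and integrated as AUC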;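 for AC50: fit as a loss of signal meaning fewer network spikes than DMSO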
Outline: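 Primary rat cortical neurons on PEI/laminin 48-well MEA plates, dosed from plating day 0 for 12 days, renewed at DIV 5 and 9. Network spike counts recorded DIV 5, 7, 9, 12, collapsed as trapezoidal AUC; DMSO baseline.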

[8] = CCTE_Shafer_MEA_dev_spike_duration_mean: CCTE's Neural Network Formation Assay for Mean Spike Duration, Shafer Lab (AID 2284051);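 note: mean network spike duration pooled as area under curve over DIV 5 to 12 recordings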;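 for AC50: potency for a decrease in mean network spike duration versus DMSO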
Outline: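 Spontaneous activity was recorded on days 5, 7, 9 and 12 from rat cortical cultures grown on microelectrode arrays and dosed continuously from day 0, with media and compound renewed after the DIV 5 and 9 recordings. Network-spike duration was collapsed by area under the curve.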

[9] = CCTE_Shafer_MEA_dev_network_spike_duration_std: CCTE's Neural Network Formation Assay for Standard Deviation of Network Spike Duration, Shafer Lab (AID 2284052);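 note: hits are decreases in network spike duration SD versus DMSO vehicle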
Outline: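 Network spike duration variability was collapsed across recordings on days 5, 7, 9 and 12 by trapezoidal area-under-curve and fitted downward against DMSO. Cultures were rat cortical neurons on PEI-coated MEA plates, dosed continuously from plating, refed with compound DIV 5/9.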

[10] = CCTE_Shafer_MEA_dev_per_network_spike_spike_number_mean: CCTE's Neural Network Formation Assay for Mean Number of Spikes in a Network Spike, Shafer Lab (AID 2284053);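 for AC50: fitted as decrease in spikes per network spike relative to DMSO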
Outline: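 Mean spike count within each network spike, taken in a 0.05 s window at its peak, was recorded on days 5, 7, 9 and 12 and integrated as trapezoidal area under the curve. Rat cortical cultures on MEA plates received continuous compound from day 0, refreshed at medium changes on DIV 5 and 9.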

[11] = CCTE_Shafer_MEA_dev_per_network_spike_spike_percent: CCTE's Neural Network Formation Assay for Percent of Spikes in a Network Spike, Shafer Lab (AID 2284054)
Outline: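 Rat primary cortical neurons were grown on 48-well MEA plates (16 electrodes/well), exposed from plating day 0 through day 12, with treatment renewed on DIV 5 and 9. Percent of spikes within 0.05 s network-spike peaks was measured, summarised as AUC across days 5, 7, 9, 12.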

[12] = CCTE_Shafer_MEA_dev_AB: CCTE's Alamar Blue Assay for Cytotoxicity in the Neural Network Formation Assay, Shafer Lab (AID 2284083; active = hit-call score of the fitted dose curve at least 0.9, where 1 is the maximum;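 note: resazurin reduction fluorescence as viability of cultured neurons; twelve days of exposure from plating with re-dosing on DIV 5 and 9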)
Outline: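 Resazurin fluorescence, relative to DMSO, gauges viability after twelve days of exposure that began at plating of rat cortical neurons (1.5 x 10^5 cells/well, 48-well MEA); treatment renewed with full medium exchange on DIV 5 and 9.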

[13] = CCTE_Shafer_MEA_acute_LDH: CCTE's Lactate Dehydrogenase Assay for Cytotoxicity in the Neural Acute Assay, Shafer Lab (AID 2284086; active = hit-call score of the fitted dose curve at least 0.9, where 1 is the maximum;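 note: active means LDH release rises above DMSO vehicle level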)
Outline: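 Released lactate dehydrogenase, read at 490 nm, indicated cytotoxicity after acute 40-min compound treatment of rat cortical neuron networks grown on 48-well MEA plates.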

[14] = CCTE_Shafer_MEA_acute_AB: CCTE's Alamar Blue Assay for Cytotoxicity in the Neural Acute Assay, Shafer Lab (AID 2284069; active = hit-call score of the fitted dose curve at least 0.9, where 1 is the maximum;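 note: active compounds lower the viability signal compared with DMSO wells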)
Outline: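 Resazurin reduction (CellTiter Blue, 1:6 in fresh medium) read at ex 544/em 590 nm marks viability loss relative to DMSO. Cells: primary rat cortical neuron networks on microelectrode arrays, treated after baseline recording at 13 or 15 days in vitro.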

DIO2 (gene 1734) = test: CCTE_GLTED_hDIO2: CCTE's human Deiodinase 2 (DIO2) Inhibition Assay, Great Lakes Toxicology and Ecology Division (GLTED) Lab (AID 2284050; active = hit-call score of the fitted dose curve at least 0.9, where 1 is the maximum)
Outline: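 In this cell-free test, chemicals are exposed to human deiodinase type 2 for 3 hours. Released iodide is determined spectrophotometrically via the Sandell-Kolthoff method, and signal loss relative to DMSO is fitted.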

DIO3 (gene 1735) = test: CCTE_GLTED_hDIO3: CCTE's human Deiodinase 3 (DIO3) Inhibition Assay, Great Lakes Toxicology and Ecology Division (GLTED) Lab (AID 2284055; active = hit-call score of the fitted dose curve at least 0.9, where 1 is the maximum;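 note: potency is for inhibition seen as loss of released iodide signal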)
Outline: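 Enzyme activity is tracked as iodide release from substrate by recombinant human DIO3 over 3 h with chemical present. A second Sandell-Kolthoff step converts iodide to an absorbance signal, fitted relative to DMSO.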

Measured: AC50

CCOP(=S)(OCC)SCCSCC
not listed: [14] | DIO2 (gene 1734) | DIO3 (gene 1735)
inactive: all other assays above

CC1(C(=O)Nc2ccc(O)c(Cl)c2Cl)CCCCC1
inactive: [1]

CCC(CC)Nc1c([N+](=O)[O-])cc(C)c(C)c1[N+](=O)[O-]
inactive: [1]

CC(C)N(C(=O)SCC(Cl)=C(Cl)Cl)C(C)C
active: [2] 27 µM | [8] 27.3 µM | [10] 15 µM | [11] 15 µM | [12] 21.8 µM
not listed: [3] | DIO2 (gene 1734) | DIO3 (gene 1735)
inactive: all other assays above

CC(C1CC1)C(O)(Cn1cncn1)c1ccc(Cl)cc1 (stereo not drawn)
inactive: [1]

C#CCC1=C(C)C(OC(=O)C2C(C=C(C)C)C2(C)C)CC1=O (stereo not drawn)
active: [1] 144 µM | [6] 9.95 µM | DIO2 (gene 1734) 42.4 µM | [11] 2.64 µM | DIO3 (gene 1735) 34.5 µM
not listed: [14]
inactive: all other assays above

CCOP(=S)(OCC)OC(Cl)C(Cl)(Cl)Cl (stereo not drawn)
active: [2] 50 µM and 22.9 µM | [3] 23.4 µM | [4] 23.4 µM | [5] 50 µM and 13.7 µM | [6] 13.1 µM | [7] 23.1 µM | [8] 50 µM and 23.4 µM | [9] 13.9 µM | [10] 50 µM and 17.4 µM | [11] 26.7 µM and 18.6 µM | [12] 30.7 µM and 17.8 µM
inactive: [3] | [4] | [6] | [7] | [9]

N#CSCSC#N
inactive: [1] | [14] | [13]

CCC(=O)Nc1ccc(Cl)c(Cl)c1
inactive: [1]

Nc1nc(N)nc(NC2CC2)n1
inactive: [1]

CN(C)[C@@H]1C(=O)C(C(N)=O)=C(O)[C@@]2(O)C(=O)C3=C(O)c4c(O)cccc4[C@@](C)(O)[C@H]3[C@H](O)[C@@H]12
active: [2] 50 µM | DIO2 (gene 1734) 100 µM and 61.6 µM | [8] 66.2 µM | [10] 50 µM | [11] 89.4 µM | DIO3 (gene 1735) 71.9 µM and 25.6 µM and 24.8 µM | [12] 50 µM
inactive: all other assays above

CCOP(=S)(OCC)Oc1ccc2c(C)c(Cl)c(=O)oc2c1
active: [2] 65.8 µM | [10] 24.4 µM | [11] 82.2 µM | [12] 78.4 µM
not listed: [8] | DIO2 (gene 1734) | DIO3 (gene 1735)
inactive: all other assays above

COP(=O)(NC(C)=O)SC (stereo not drawn)
active: [13] 0.00708 µM
inactive: [1] | [2] | [3] | [4] | [5] | [6] | [7] | [8] | [9] | [10] | [11] | [14] | [13]

CCNc1nc(Cl)nc(NC(C)(C)C#N)n1
active: DIO3 (gene 1735) 21.5 µM
inactive: DIO2 (gene 1734)

Nc1c(Cl)cc([N+](=O)[O-])cc1Cl
inactive: [14]
active: [13] 0.0105 µM

CCCSP(=O)(OCC)SCCC
inactive: [3] | [4] | [5] | [6] | [7] | [9]
active: [2] 27.9 µM and 50.5 µM | [8] 36.2 µM and 27.2 µM | [10] 15.8 µM and 27.3 µM | [11] 24.3 µM and 26.5 µM | [12] 20.6 µM and 18.7 µM
